Results published in PMC8384837, “Expanding the binding specificity for RNA recognition by a PUF domain”.

target: PUM1 PUF domain R5-LWA (Homo sapiens, UniProt Q14671 828-1176, C1007L;R1008W;Q1011A); assay: yeast three-hybrid, YBZ-1, SC-Leu-His + 0.5 mM 3-AT, 4 days; conditions: tags: N-Gal4 AD-HA kept; label: inside an RPR1-promoter hybrid RNA with tandem MS2 sites; ssRNA
Procedure, shortened: (§1)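 Sequencing with Illumina followed PCR amplification of the repeat regions from transformants grown four days on SC-Leu (input) or SC-Leu-His + 0.5 mM 3-AT (selection). The transformants were strain YBZ-1 with a LexA–MS2 coat fusion and a HIS3 reporter, carrying Pumilio-1 PUF domain libraries and matching RNA elements. The interaction score is the log change in variant frequency from input to selection, computed in log2 with a pseudocount of 1 for absent variants.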

Chain of PUM1 PUF domain R5-LWA (Q14671 828-1176 C1007L/R1008W/Q1011A): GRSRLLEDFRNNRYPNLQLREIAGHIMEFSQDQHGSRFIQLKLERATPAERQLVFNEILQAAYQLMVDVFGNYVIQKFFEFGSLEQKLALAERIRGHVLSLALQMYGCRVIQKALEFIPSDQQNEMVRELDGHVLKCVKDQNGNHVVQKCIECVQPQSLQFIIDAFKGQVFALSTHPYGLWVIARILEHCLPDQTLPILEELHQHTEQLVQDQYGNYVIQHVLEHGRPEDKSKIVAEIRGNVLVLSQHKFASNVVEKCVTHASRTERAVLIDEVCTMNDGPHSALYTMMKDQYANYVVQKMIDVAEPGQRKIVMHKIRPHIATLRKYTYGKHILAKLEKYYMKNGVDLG

| Sequence | binding signal |
| --- | --- |
| GGCUAGAACUAGUGGAUCCCCCGGCGCCCGGCGGCUCGAGCCCGGGUAAGUGUGAAUAGUCUGCAUGCCGCCGGGCGCCAUGCCUGCAGGUCGACUCUAGAAAACAUG | 1.01 log2 enrichment (interaction score) |
| GGCUAGAACUAGUGGAUCCCCCGGCGCCCGGCGGCUCGAGCCCGGGUAAGUGUAAAUAGUCUGCAUGCCGCCGGGCGCCAUGCCUGCAGGUCGACUCUAGAAAACAUG | 1.66 log2 enrichment (interaction score) |
| GGCUAGAACUAGUGGAUCCCCCGGCGCCCGGCGGCUCGAGCCCGGGUAAGUGUUAAUAGUCUGCAUGCCGCCGGGCGCCAUGCCUGCAGGUCGACUCUAGAAAACAUG | 3.28 log2 enrichment (interaction score) |

target: PUM1 PUF domain R5-RRP (Homo sapiens, UniProt Q14671 828-1176, C1007R;Q1011P); assay: as above; conditions: tags: N-Gal4 AD-HA kept; label: inside an RPR1-promoter hybrid RNA with tandem MS2 sites; ssRNA
Sequence (Q14671 828-1176 C1007R/Q1011P): as the sequence (Q14671 828-1176 C1007L/R1008W/Q1011A) above, with L180R, W181R, A184P counted along it
Procedure, shortened: as §1

| Sequence | binding signal |
| --- | --- |
| GGCUAGAACUAGUGGAUCCCCCGGCGCCCGGCGGCUCGAGCCCGGGUAAGUGUGAAUAGUCUGCAUGCCGCCGGGCGCCAUGCCUGCAGGUCGACUCUAGAAAACAUG | 1.27 log2 enrichment (interaction score) |
| GGCUAGAACUAGUGGAUCCCCCGGCGCCCGGCGGCUCGAGCCCGGGUAAGUGUCAAUAGUCUGCAUGCCGCCGGGCGCCAUGCCUGCAGGUCGACUCUAGAAAACAUG | 5.07 log2 enrichment (interaction score) |
| GGCUAGAACUAGUGGAUCCCCCGGCGCCCGGCGGCUCGAGCCCGGGUAAGUGUAAAUAGUCUGCAUGCCGCCGGGCGCCAUGCCUGCAGGUCGACUCUAGAAAACAUG | 3.17 log2 enrichment (interaction score) |
| GGCUAGAACUAGUGGAUCCCCCGGCGCCCGGCGGCUCGAGCCCGGGUAAGUGUUAAUAGUCUGCAUGCCGCCGGGCGCCAUGCCUGCAGGUCGACUCUAGAAAACAUG | 4.7 log2 enrichment (interaction score) |
